# A selection: hits, their analogues and other compounds. The true share with any hit is near 19%.
# HT1080 IDH1KD tx: toxicity to HT-1080 IDH1 knockdown cells (counter line); Potency, µM (doses to about 46.1 µM), without a hit: at the highest dose activity, negative = toxicity, most hits filed as cytotoxic; 2% of 360,000 active; HT-1080 IDH1 knockdown viability, ATP luminescence, 48 h;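 further: potency means the concentration at half of the fitted maximal effect; 0% = DMSO wells and -100% = cell-free medium wells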
#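 HT-1080-IDH1KD cells (IDH1 knocked down), 750/well in RPMI with 5% FBS, treated with compound 48 h at 37 degrees C. Viability by CellTiter-Glo luminescence, normalised to DMSO and no-cell wells; concentration-response curves classed.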
# HT1080-NT tox: kills 2HG-producing HT-1080-NT fibrosarcoma cells. 1.6% of 360,000 active. HT-1080-NT fibrosarcoma viability, CellTiter-Glo ATP luminescence, 48 h. AID 686970. Potency, µM (top dose mostly 46.1 µM), for the others: at the top dose activity, negative = less viability, usual class: cytotoxic;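 further: NT is the 2HG producing partner of a matched IDH1 knockdown line; potency means the concentration at half of the fitted maximal effect; 0% = DMSO-treated cells and -100% = media-only wells without cells; nearly all actives have a fitted effect of over 55% in size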
#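 HT-1080-NT fibrosarcoma cells (2HG-overproducing), 750 cells/well in RPMI with 5% FBS, dosed after 2 h and incubated 48 h at 37C. CellTiter-Glo luminescence normalized to DMSO and no-cell wells; concentration-response curves fitted and classed.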
# IL1B secr inh: inflammasome signaling inhibition, IL-1 beta readout; THP-1 LPS/ATP IL-1B secretion, AlphaLISA, 16 h; active compounds read low; activity change, % at 57.5 µM; 4.7% of 360,000 active; AID 743279; in the data active means activity change below about -50%; inconclusive means mostly about -30% to -49%
#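 THP-1 cells pretreated 1 hr with compounds (up to 57.5 uM final), then stimulated with LPS (250 ng/mL final) plus ATP (1.25 mM final); secreted IL-1B measured by AlphaLISA after 16 hr, decreased signal indicating inhibition.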
# DT40 TDP1 CPT: DT40-hTDP1 cell growth loss with CPT; chicken DT40 Tdp1-/-;hTDP1 cells + 20 nM CPT, ATP luminescence, 48 h; Potency, µM (titrated, usually from 46.2 µM), for the others: at the top dose activity change, negative = growth inhibition, actives largely listed as inhibitors; 12% of 420,000 active; AID 686979; further: potency means the concentration at half of the fitted maximal effect; nearly all actives have a fitted effect of over 55% in size
#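 Chicken DT40 Tdp1-/- cells stably complemented with human TDP1 were seeded at 400 cells/well in medium containing 20 nM camptothecin, exposed to pin-transferred compounds, and grown at 37 °C for at least 48 hr. Viability was read as ATP luminescence.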
# DT40 TDP1 no CPT: qHTS for Inhibitors of human tyrosyl-DNA phosphodiesterase 1 (TDP1): qHTS in cells in absence of CPT; DT40 Tdp1-/- hTDP1 cells, no CPT, ATP luminescence, 48 h; Potency, µM (series often up to 46.2 µM), without a hit: at the highest dose activity change, negative = growth inhibition, usual class: inhibitors; 15% of 420,000 active; further: potency means the concentration at half of the fitted maximal effect; nearly all actives have a fitted effect of over 55% in size
#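 Cells were dispensed at 400 per well, compounds added by pin tool, plates incubated ≥48 hr at 37 °C, then CellTiter-Glo added for 30 min at room temperature before luminescence reading. Line: DT40 Tdp1-/- complemented with hTDP1; camptothecin omitted.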
# Active calls of the source: *; u = inconclusive; x = no result shown. Unless noted, the call rests on the fitted dose curve; in most records, active means well fitted curve in the direction sought with a large enough effect; inconclusive means small, poorly fitted or top-dose-only effect, or another doubt; inactive means no such curve, though single readings can be large; an effect the other way counts as inactive or inconclusive. Unless noted, on the % scale 0 is the no-effect control and ±100 the full control effect.
SMILES,HT1080 IDH1KD tx,HT1080-NT tox,IL1B secr inh,DT40 TDP1 CPT,DT40 TDP1 no CPT
CC(=O)n1cc([C@@H]2C=C(C(=O)O)O[C@H](OCc3ccc(CO)cc3)C2)c2ccccc21,8%,12%,13,-1%,-3%
COc1ccc(S(=O)(=O)N2c3cc(C)ccc3OCC2C(C)(C)C)cc1 (centres undefined),5.8µM*,5.8µM*,24,16µM*,u
COc1cccc(N2CCN(c3ccc4nnc(CCC(=O)Nc5ccccc5OC)n4n3)CC2)c1,-6%,0%,u,u,u
CC1CN(Cc2c(O)ccc3c2oc(=O)c2ccccc23)CC(C)O1 (centres undefined),-7%,u,-14,15µM*,15µM*
CCN(CC)C(=O)c1ccc(COc2ccc(Cl)c(C)c2)o1,u,u,-11,16µM*,13µM*
COc1ccc(-c2cc(C(=O)NCC(c3ccco3)N(C)C)c3ccccc3n2)cc1OC (centres undefined),9%,-5%,-23,23µM*,15µM*
O=C1/C(=C\c2cc(Cl)c(O)c(Cl)c2)SC(=S)N1Cc1ccccc1,u,u,-19,6.5µM*,2.3µM*
Cc1ccc(NC(=O)c2cc(C)n(-c3cccc(C)c3)c2C)cc1,-30%,-17%,-66*,u,21µM*
O=C(NCc1n[nH]c(=S)n1-c1ccc(Br)cc1)c1ccc(S(=O)(=O)N2CCCCC2)cc1,-4%,2%,15,7%,-14%
COC(=O)C1=C(CCc2ccccc2)NC(=O)NC1c1ccc([N+](=O)[O-])cc1 (centres undefined),-5%,-7%,-3,u,u
CCCc1c(C)nc2c(OC)cccc2c1SCC(=O)O,14%,14%,3,3%,-13%
O=C(Nc1ccc(O)cc1)c1cccc(Oc2ccc([N+](=O)[O-])cc2)c1,u,u,-68*,u,18µM*
COc1ccc(CN2CCC(C(=O)Nc3ccc(Oc4cccnc4)cc3)CC2)c(C)c1C,0%,-5%,16,u,2.9µM*
CCOC(=O)c1ccc(Nc2cc(C)nc(C)c2C(=O)OCC)cc1,-10%,-4%,25,u,18µM*
NS(=O)(=O)c1ccc(NC(=O)Nc2ccc(Cl)cc2)cc1,-5%,-6%,-17,-7%,16µM*
Cc1oc2ccc(O)c(CN3CCN(C)CC3)c2c1C(=O)Nc1cccc(Cl)c1C,x,x,x,8.2µM*,18µM*
Cc1ccc2[nH]c(=O)c(CN(CCc3ccccc3)Cc3nnnn3CC3CCCO3)cc2c1 (centres undefined),-5%,-4%,-23,u,u
Cc1ccnc2nc(C(=O)OCC(=O)NC3CCCC(C)C3C)nn12 (centres undefined),u,-24%,-8,-20%,1.5µM*
CC(=O)N[C@H](Cc1c[nH]c2ccccc12)C(N)=O,x,x,x,3%,-2%
COc1cccc(-c2c(C(=O)N/N=C/c3ccsc3)nnn2-c2nonc2N)c1,-5%,3%,-8,-2%,-9%
CCCCC[C@H](C)N1C[C@H](COCc2ccccc2)Oc2cc(N3CCC[C@H]3CO)ccc2S1(=O)=O,u,u,-55*,u,21µM*
CCc1ccc(C2CC(=O)N3CN(c4ccccc4)CSC3=C2C#N)cc1 (centres undefined),-11%,0%,-14,u,u
O=C(Nc1ccccc1O)c1cccc(NC(=O)c2ccco2)c1,-10%,8%,57,21µM*,13µM*
COc1ccc(CN(C)C(=O)c2cccc(S(=O)(=O)NCc3ccccc3)c2)cc1F,3%,4%,9,-11%,8%
COCCn1c(=O)c(CCc2ccccc2)nc2cnc(N3CCN(C)CC3)nc21,x,x,x,-16%,-22%
Cc1ccc(Nc2c(-c3ccccn3)nc3ccc(C)cn23)cc1,u,u,0,3.3µM*,7.3µM*
O=[N+]([O-])c1ccc2[nH]c(O)c(N=NC(=S)Nc3cccnc3)c2c1,2%,-12%,64,-1%,6%
CC(C)(C)c1ccc(OCCCNCc2ccccc2)cc1,-4%,-8%,-102*,u,u
c1coc(Cn2c(-c3ccco3)nc3ccccc32)c1,-3%,-3%,12,u,u
Cn1c(=O)c2c(ncn2CC(=O)OCC(=O)c2ccc(F)c(F)c2)n(C)c1=O,-3%,14%,15,-17%,4%
